High-throughput results deposited in PubChem BioAssay by National Center for Advancing Translational Sciences (NCATS).
Compounds with a hit are over-represented: about 5.2% of the library has one in this group of screens.
Tau fibril FP: blocks human tau fibril formation measured by polarization | Potency, µM (top dose mostly 57.7 µM), actives largely listed as inhibitors | K18 P301L tau heparin fibrillization, Alexa594 FP, 6 h | P10636 | actives 0.39% (n = 280,000); further: nearly all actives have a fitted effect of over 55% in size
Target sequence (P10636 561-689 P618L limits assumed): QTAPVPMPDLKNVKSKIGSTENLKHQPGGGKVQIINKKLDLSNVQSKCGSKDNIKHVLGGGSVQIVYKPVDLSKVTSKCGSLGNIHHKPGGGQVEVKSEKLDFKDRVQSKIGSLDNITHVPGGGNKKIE
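Human tau K18 […] P301L fragment, 15 uM unlabeled plus 0.24 uM Alexa 594-labeled tau (final), with compound and 20 uM heparin in 100 mM sodium acetate pH 7; 6 hr at 37 C, then Alexa 594 FP read.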
Tau fluor cs: counter-screen for tau fibril formation inhibitors; tau K18 P301L Alexa594 fluorescence, heparin fibrillization; actives 0.93% (n = 280,000); Potency, µM (top dose mostly 57.7 µM); further: nearly all actives have a fitted effect of over 55% in size
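Human K18 P301L tau (15 uM unlabeled plus 0.24 uM Alexa 594-labeled, final) in 100 mM sodium acetate pH 7 was mixed with compound and 20 uM heparin and incubated 6 hr at 37 C.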
FBPA coupling cs: coupling enzyme interference in Giardia aldolase counter-screen; coupling enzyme system counterscreen, AmpLite Red fluorescence; activity change, negative = inhibition, % at 58.2 µM, hits read low; actives 0.67% (n = 290,000); in the data active means activity change below about -30%
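Coupling enzymes only (glyceraldehyde-3-phosphate) + compound, at 57.5 uM final, 10 min RT; add substrate/coupling/AmpLite Red mix, 20 min RT; fluorescence ex 525/em 598 nm. Actives flag coupling-system interference.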
Sfp inh: inhibitors of Bacillus subtilis Sfp phosphopantetheinyl transferase; Biochemical Sfp PPTase activity, qHTS; Potency, µM, actives largely listed as inhibitors; actives 3.5% (n = 310,000); AID 1490;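 further: the enzyme is Sfp with the accession as filed and its product quenches rhodamine fluorescence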
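Step 1, compound plus 15 nM Sfp-PPTase, 15 min, room temperature. Step 2, add rhodamine-CoA (5 uM) and BHQ-2-YbbR (12.5 uM). Step 3, read 525/598 nm fluorescence at 0 and 30 min.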
Tau ThT inhib: tau fibrillization inhibition (ThT binding); actives 2.1% (n = 270,000); recombinant tau K18 P301L (four-repeat tau fragment), heparin-induced fibrillization, ThT fluorescence; AID 1460; Potency, µM (doses to about 57.4 µM), most hits filed as inhibitors; further: nearly all actives have a fitted effect of over 55% in size
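K18 P301L tau (15 uM + 0.24 uM Alexa 594-tagged), heparin 20 uM, NaOAc pH 7, 6 h 37 C; ThT 30 uM, 1 h RT, ex 450/em 510 nm.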
A number is an active result; – = inactive; ? = inconclusive; · = no result given; ! = not active in a repeat; [ ] = remark or other dose. Unless noted, the call rests on the fitted dose curve; in most records, active means well fitted curve in the direction sought with a large enough effect; inconclusive means small, poorly fitted or top-dose-only effect, or another doubt; inactive means no such curve, though single readings can be large; an effect the other way counts as inactive or inconclusive.

SMILES | Tau fibril FP | Tau fluor cs | FBPA coupling cs | Sfp inh | Tau ThT inhib
O=C(O)CCC(=O)Nc1ccc(N2CCCCCC2)cc1 | – | – | – | 22µM | –
COc1ccc2nc3cc(Cl)ccc3c(Nc3cc(C(C)C)c(O)cc3C)c2c1 | ? | 7.1µM[quencher] | – | 50µM | 5µM
CCn1cc(S(=O)(=O)c2cccc(Cl)c2)c(=O)c2cc(F)c(N3CCN(c4ccccc4)CC3)cc21 | – | – | · | · | ?
O=C(Cn1c(C(F)(F)F)nc2ccccc21)Oc1cccc(C(F)(F)F)c1 | – | – | – | 79µM | ?
COc1ccc2oc(-c3ccc(C)c(NC(=O)COc4cc(C)cc(C)c4)c3)nc2c1 | – | – | · | · | ?
O=C1C=C(c2ccccc2)C(=O)N1Nc1ccccc1 | – | – | – | 10µM | ?
O=[N+]([O-])c1ccc(-c2nc(-c3cccs3)c(-c3cccs3)[nH]2)cc1 | ? | 7.94µM[quencher] | – | – | 5.62µM
Cc1nn(Cc2ccc(Cl)c(Cl)c2)c(C)c1NC(=O)c1cc(-c2ccco2)on1 | – | – | – | 44.7µM | –
C=CCN1C(=O)C2(NNc3ccccc3O2)c2ccccc21 (stereo not drawn) | – | 12.6µM[quencher] | – | ? | 7.08µM
CCOc1ccc(N(CC(=O)Nc2ccccc2C(=O)NCc2ccco2)S(C)(=O)=O)cc1 | – | – | – | – | –
O=C(Cn1nc2ccccc2n1)N/N=C/c1cc(Cl)cc([N+](=O)[O-])c1O | – | ? | – | – | 13µM
CCCCn1c(SCC(=O)Nc2cccc(OC)c2)nc2c(sc3ccccc32)c1=O | ? | – | · | · | –
Cc1ccc2cc(C(c3nnnn3Cc3ccccc3)N3CCc4ccccc43)c(=O)[nH]c2c1C (stereo not drawn) | – | – | – | 50µM | –
COc1ccc(N2CC(NC(=O)c3ccco3)CC2=O)cc1 (stereo not drawn) | – | – | · | · | –
O=C1C(C2=C(O)c3ccccc3C2=O)=Nc2ccccc21 | ? | ? | – | 56µM | 7.1µM
Cc1cc(C)cc(N2C(=O)CC(Sc3ncn[nH]3)C2=O)c1 (stereo not drawn) | – | – | – | 35µM | ?
COc1cc(OC)cc(C(=O)Oc2ccc(/C=N/Nc3nc4ccccc4s3)cc2OC)c1 | – | 10µM[quencher] | – | – | ?
CCOC(=O)c1c(CSC(=N)N)n(-c2ccc(C)cc2)c2cc(Br)c(OC(C)=O)cc12 | – | – | – | 45µM | ?
COc1ccccc1C(=O)NC1CCCCCCC1 | – | – | – | – | –
O=C(CN1CCCC1)Nc1cc(F)ccc1F | – | – | – | – | –
CCOC(=O)c1ccc(CN(Cc2ccc(OC)cc2)S(=O)(=O)c2cccc(C(F)(F)F)c2)cc1 | – | – | · | · | –
COc1cccc(C(c2sc3nc(-c4ccco4)nn3c2O)N2CCN(C)CC2)c1 (stereo not drawn) | – | – | · | · | –
COc1ccccc1/C=C/C=N/NC(=O)c1cc(-c2ccco2)[nH]n1 | – | – | – | 13µM | –
CSc1ccccc1NC(=O)CN(C)Cc1cccc(Cl)c1 | – | – | – | 32µM | –
CCCCSCc1ccc(C(=O)O)o1 | – | – | – | – | –
SMILES | Tau fibril FP | Tau fluor cs | FBPA coupling cs | Sfp inh | Tau ThT inhib
COc1ccc(N2C(=O)/C(=C\c3ccco3)N=C2SCC(=O)N(C(C)C)C(C)C)cc1Cl | – | – | – | 56µM | ?
COc1cc(O)c(C(CC(=O)N2CCN(c3ccccc3)CC2)c2ccc(N(C)C)cc2)c(OC)c1 (stereo not drawn) | – | – | – | 89µM! | –
CCN(CC(=O)Nc1ccc(NC(C)=O)cc1)CC(=O)Nc1ccc(Cl)c(Cl)c1 | · | · | – | 56µM | ·
CCOc1ccc(N(CC(=O)NCc2ccco2)S(C)(=O)=O)cc1 | – | – | – | 56µM | –
Cc1cc(C)c2oc(-c3cccc(NC(=O)c4ccc(-c5cccc([N+](=O)[O-])c5)o4)c3)nc2c1 | – | ? | · | · | ?
CCOC(=O)C1(Cc2cccc(OC)c2)CCN(C2CCOCC2)CC1 | – | – | – | – | 13µM
Cc1ccc(S(=O)(=O)Nc2ccc3nc(-c4ccc(F)cc4)oc3c2)cc1 | ? | ? | · | · | –
COc1cc(/C=N/NC(=O)c2cccc(NC(=O)c3ccccc3C)c2)ccc1O | · | · | – | – | ·
Cc1ccc(NC(=S)Nc2cc(C(=O)O)ccc2N2CC3CC(C2)c2cccc(=O)n2C3)cc1C (stereo not drawn) | – | – | – | 56.2µM | –
COc1cc2c(=O)c(C(=O)c3ccc(C)c(C)c3)cn(Cc3ccccc3F)c2cc1OC | – | – | · | · | –
CC(=O)Nc1nonc1-c1nnc(SCc2ccccc2C)n1C | – | – | · | · | –
Cc1ccc(NC(=O)C2CCCN(c3ncnc4c3nc3n4CCCCC3)C2)c(Br)c1 (stereo not drawn) | – | – | · | · | –
C/C(CCC(=O)OC[C@@H]1O[C@H](C#Cc2ccccc2)C=C[C@@H]1Oc1ccc(C)cc1)=N/OC[C@@H](C)[C@H](OCc1ccccc1)C(C)C | –[11.6 µM] | –[11.6 µM] | – | – | –[11.5 µM]
COc1cc(C(=O)Nc2ccc3nc(N4CCN(C)CC4)cc(C)c3c2)cc(OC)c1OC | · | · | – | – | ·
CCOC(=O)C1=C(C)N(C)C(=O)NC1c1c(C)nn(-c2ccc(C)cc2)c1Cl (stereo not drawn) | – | – | – | – | –
CC1=C(C(N)=O)C(c2cccs2)n2ncnc2N1 (stereo not drawn) | – | – | – | – | ·
Cc1ccc(C2=N/C(=C\N3CCCCC3)C(=O)O2)cc1 | – | – | – | 50µM | –
O=C(N/N=C/c1ccc(N2CCOCC2)c([N+](=O)[O-])c1)c1ccc(F)cc1 | – | – | – | – | 11µM
O=C(COc1cccc(C(F)(F)F)c1)N1CCN(c2ccccc2O)CC1 | – | – | – | – | –
O=C(O)c1ccc(-c2ccccc2C(F)(F)F)s1 | – | – | – | – | –
CCOc1ccc(NC(=O)C2CCCN(c3nnc(-n4c(C)ccc4C)s3)C2)cc1 (stereo not drawn) | ? | – | · | · | ?
O=C(Cn1c(=O)sc2ccccc21)Nc1ccc(O)cc1 | – | – | – | 79µM | –
CCN=c1scc(C)n1/N=C/c1ccc(O)c(O)c1O | 22µM | ? | -37 | 8.9µM | 11µM
O=C1Nc2ccccc2C(=O)C1(Cl)Cc1ccccc1 (stereo not drawn) | ? | – | – | 18µM | ?
COc1ccc(N(C(=O)c2ccccc2)S(=O)(=O)c2ccc3c(c2)n(C)c(=O)n3C)cc1 | – | – | · | · | –
SMILES | Tau fibril FP | Tau fluor cs | FBPA coupling cs | Sfp inh | Tau ThT inhib
O=C(CNCC1CCCO1)Nc1ccc(N2CCCCCC2)cc1 (stereo not drawn) | – | – | – | 56µM | ?
CCOC(=O)c1cnc2c(Cl)cc(Cl)cc2c1Nc1ccccc1OC | – | – | · | · | –
COCCn1c(NC(=S)NC(=O)C2CC2)cc(=O)[nH]c1=O | – | – | – | 22µM | –
CCN(CC)c1ccc(/C=N/Nc2ccc(C)cc2)c(O)c1 | – | ? | – | 40µM | 25µM
Cc1ccc(Cn2c(=O)c3cccnc3n(Cc3ccc(F)cc3)c2=O)cc1 | – | – | · | · | –
O=c1cnc2cncnc2n1Cc1ccccc1 | · | · | – | – | ·
COC(=O)c1cc(NC(=O)Cn2ncc3c([nH]c4ccccc43)c2=O)cc(C(=O)OC)c1 | ? | – | · | · | –
O=[N+]([O-])c1cccc(C(=S)N2CCN(c3ccc(F)cc3)CC2)c1 | – | – | – | 28µM | –
